Experimental findings from PubChem BioAssay (NCI) are described below.

The panel holds about 83,000 compounds, 20% with a hit somewhere; the sample as a whole holds those more often.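 Plates (96-well) were seeded with cells, treated with compound at one concentration, and incubated for 48 hours before percent growth was determined.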 Unmarked numbers belong to inactive results.

The test deals with SNB-19 CNS. The experiment in a line: NCI-60 one-dose screen, 48 h (100 = growth as untreated, 0 = no growth, -100 = all killed). The settings on record: 10 µM unless noted. The protocol: Growth inhibition of the SNB-19 human tumor cell line is measured as a screen for anti-cancer activity. Cells are grown in 96 well plates and exposed to the test compound for 48 hours. Compounds are tested at a single concentration, which is 10^-5 M for most compounds. The reported endpoint is percent growth (GI% or GIPRCNT), where numbers from 0 - 100% represent growth inhibition, and numbers from -100% - 0 represent cell death. For example, a value of 40 represents 60% growth inhibition. A value of 0 means no net growth occurred over the course of the experiment. A value of -40 indicates 40% of cells at the beginning of the experiment died by the end of the experiment. A value of -100 means all cells are dead at the end of the experiment.
NCI-60 Human Tumor Cell Lines Screen was performed using the standard one-dose NCI protocol, which is described in more detail at https://dtp.cancer.gov/discovery_development/nci-60/default.htm.
Compounds with GIPRCNT values below 10 were considered active. Activity score was based on GIPRCNT using the following formula: […]
Score is 0 for GIPRCNT values of 100 or above, 50 for GIPRCNT values of 0, and 100 for GIPRCNT values of -100.
With `C#Cc1cccc(Nc2ncnc3ccc(NC(=O)c4ccccc4)cc23)c1`, the growth was 89.5%. For `CC(C)C1=C[C@@]23CC[C@H]4[C@](C)(COCCC#N)CCC[C@]4(C)[C@H]2C[C@@H]1[C@@H]1[C@H]3[C@@H](OCCC#N)CC[C@@H]1OCCC#N`, the growth is 50.3%. For the molecule `O=C(CN1N=C(c2ccc(F)cc2)CCC1=O)Nc1nc2ccccc2s1`, the growth was 94.4%.

Turning to `CC(=O)O[C@@H]1C[C@]2(C)[C@H]3[C@H](O)C[C@@H]4C5=CC(C)(C)CC[C@]5(C)CC[C@@]4(C)[C@]3(C)CC[C@H]2C(C)(C)[C@H]1O`, the growth is 104%. The value for `COc1ccc(-n2cc(-c3ccc(Cl)c(Cl)c3)[nH]c2=O)cc1OC` was 90.9%. For the molecule `COc1cc(C(=O)Nc2cc(OC)c3ccn(C)c3c2)cc2c1C[C@]1(C)CC[C@@H](O)C(C)(C)[C@H]1O2`, the growth was 33.3%. Turning to `Cc1nc2sc(C(=O)Nc3cccc4ccccc34)c(N)c2cc1C(C)O` (stereo not given), the growth was 34%. As for `C=C1C(=O)O[C@H]2[C@H]1CC/C(COC(=O)N1CCC[C@H]1C(=O)Nc1ccc(OC)c(C(N)=O)c1O)=C\CC[C@@]1(C)O[C@@H]21`, the growth is 60.5%. Take `Cn1c2c(c3ccc(-c4ccn[nH]4)cc3c1=O)C(=O)c1ccccc1-2`: the growth was 27.4%. As to `Cc1cc(Nc2nc(SCc3ccc(C(=O)Nc4ccc(F)cc4N)cc3)nn3cccc23)n[nH]1`, the growth is 43.8%. Take `CCCCn1c(=O)c(/C=C/C(=O)/C=C/c2ccc(OC)cc2)cc2cc(Cl)ccc21`: the growth was 47.5%. Consider `CN(CCC#N)C(=O)Nc1ccccc1`, for which the growth was 109%. The value for `Cc1c(Br)cccc1NC(=O)c1sc2nc3c(cc2c1N)CN(Cc1ccccc1)CC3` was 23%; that for `CC[C@]12C=CCN3CC[C@@]4(c5ccc(OC)cc5N(C)[C@H]4[C@@](O)(C(=O)OC)[C@@H]1OC(=O)CCC(=O)O[C@H]1CC[C@H]4[C@@H]5CC[C@H]6CC(=O)CC[C@]6(C)[C@H]5CC[C@]14C)[C@@H]32` was 37.5%.

Consider `COc1ccc2nc(-c3ccc(Cl)cc3)cc(C(=O)N3N=C(c4ccc(N)cc4)CC3c3ccccc3)c2c1` (stereo not given), for which the growth was 49.6%. In the case of `C[C@H]1[C@H](C)CC[C@]2(C(=O)OCCOCCOCC[P+](c3ccccc3)(c3ccccc3)c3ccccc3)CC[C@]3(C)C(=CC[C@@H]4[C@@]5(C)CC[C@H](OC(=O)C(Cl)Cl)C(C)(C)[C@@H]5CC[C@]43C)[C@H]12`, the growth is 20.4%. Consider `COCCOCCOCc1n(Cc2ccc3ccccc3c2)c2ccccc2[n+]1Cc1ccc2ccccc2c1`, for which the growth is 23%. Consider `COc1cc(N=Nc2cc(S(=O)(=O)O)cc3cc(S(=O)(=O)O)cc(O)c23)c(C)cc1N=Nc1c(S(=O)(=O)O)cc2cc(Nc3ccccc3)ccc2c1O`, for which the growth is 104%.

`COc1cc(/C=N/Nc2nc(-c3ccc(F)cc3)c(C#N)c(N3CCOCC3)n2)ccc1O`: the growth is 92.9%. The value for `COc1ccc(NC(=O)c2sc3nc(C)c(C(C)=O)cc3c2N)cc1` was 96.1%; that for `COCCOC(=O)COc1ccc(OC)cc1` was 97.4%; that for `N#Cc1c(-c2ccc(F)cc2)c(C#N)c2c(C#N)c(N)nn2c1N` was 108%.

On to `CNc1cccc2c1C(=O)c1cccc(N)c1C2=O`, for which the growth was 84.2%. As to `N#Cc1c(NC(=O)c2cccs2)[n+]([O-])c2cc(C(F)(F)F)ccc2[n+]1[O-]`, the growth is 106%. On to `CCCNc1nc(C)[nH]c(=O)c1S`, for which the growth was 93.1%. Regarding `COc1ccc(C(=O)c2cc(OC)c(OC)c(OC)c2)cc1OC(=O)CCl`, the growth was 31.3%. For the molecule `O=C(O)c1ccc(-n2cc(/C=N/Nc3ccc(Cl)cc3Cl)c(-c3ccccc3)n2)cc1`, the growth is 101%. Take `COc1ccc(/C(=N\O)c2cc(C)c(OC)c(C)c2)cc1O`: the growth was 29.8%. Regarding `O=c1[nH]nc(-c2ccc(Br)cc2)c2sc(NC(=S)Nc3ccc(Cl)cc3)nc12`, the growth is 103%. The value for `COC(=O)c1oc2c(C(=O)/C=C/c3ccc(OC)cc3)c(OCCCN3CCCCC3)ccc2c1C` was 38.4%; that for `O=C(NC[C@H](O)CN1CCc2ccccc2C1)c1cc(NC2COC2)ncn1` was 99%; that for `Clc1ccc2c(NCCCNC3CCCCC3)ccnc2c1` was 110%. The value for `CC(=O)c1cc2c(N)c(C(=O)Nc3ccccn3)sc2nc1C` was 82.4%; that for `CC(=O)OCC1OC(OC2C(COC(C)=O)OC(OCCC[S-])C(OC(C)=O)C2OC(C)=O)C(OC(C)=O)C(OC(C)=O)C1OC(C)=O.[Au+].c1ccc(CN2[CH-]N(Cc3ccccc3)C(c3ccccc3)=C2c2ccccc2)cc1` (stereo not given) was 23.2%; that for `N#CC1C(c2ccc(Cl)cc2)=Nc2c(c(-c3ccccc3)nn2-c2ccccc2)C12C(=O)Nc1ccc(Cl)cc12` (stereo not given) was 24.1%. As for `Cc1nccc2c3ccc(OCc4cn(-c5ccc(Cl)cc5)nn4)cc3n(CC(C)C)c12`, the growth was 38.9%. The value for `N#Cc1c(-c2ccc(F)cc2)nc(N/N=C/c2c[nH]c3ccccc23)nc1N1CCOCC1` was 89.7%; that for `Cc1cc(Cl)cc(CN(Cc2ccccc2)Cc2c(O)ccc3ccccc23)c1O` was 99.9%. The value for `COc1cc(F)c(-c2nc3c(C)cccc3n2Cc2c(F)cccc2F)c(F)c1` was 91.6%; that for `COC(=O)/C=C/c1cc(OC)c2c(c1)[C@@H](C(=O)OC)[C@H](c1ccc(OC)c(OC)c1)O2` was 35%.
